Rows were chosen to be rich in hits. Some 3.6% of all compounds tested hit in one or more screens of this group.
Mtb FBA inh = inhibitors of M. tuberculosis fructose-bisphosphate aldolase | hit rate 2.3% among 360,000 | purified M. tuberculosis FBA, fluorescence read-out | inhibition, % at 1 µM | P9WQA3; in the data active = inhibition above about 27%
VHR inh abs = blocks human VHR1 dual specificity phosphatase. inhibition, % at 13.3 µM. P51452. recombinant VHR phosphatase, pNPP absorbance. hit rate 0.52% among 290,000; in the data active = inhibition above about 50%
Target sequence (P51452 whole entry, looked up): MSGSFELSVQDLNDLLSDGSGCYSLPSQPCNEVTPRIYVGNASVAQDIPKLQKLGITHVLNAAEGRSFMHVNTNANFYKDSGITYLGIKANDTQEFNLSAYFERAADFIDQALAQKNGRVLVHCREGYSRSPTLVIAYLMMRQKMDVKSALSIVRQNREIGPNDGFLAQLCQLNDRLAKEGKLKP
GDH-TPI counter = GDH-TPI coupled enzyme inhibition counter-screen; GDH-TPI coupled enzyme counterscreen, NADH absorbance; inhibition, % at 4.8 µM; hit rate 1.2% among 360,000; AID 588335; in the data active = inhibition above about 30%
Mtb hypoxia inh = reduces hypoxia-regulated biosensor signal in M. tuberculosis; fluorescence inhibition, % (test concentration not listed); M. tuberculosis hypoxia-regulated fluorescent reporter, fluorescence; hit rate 0.1% among 300,000; in the data active = fluorescence inhibition mostly above about 23%, no sharp cut-off; inactive = mostly below about 17%
Mtb betalactam = beta-lactam sensitization of Mtb H37Rv | M. tuberculosis H37Rv growth with meropenem, percent inhibition | inhibition, % at 25 µM | hit rate 0.27% among 330,000 | AID 434955; call rule not given here;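 note: growth measured after seven days incubation then overnight dye step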
Hits are given with their value; n = inactive; x = no result given; + = active, no number.

SMILES	Mtb FBA inh	VHR inh abs	GDH-TPI counter	Mtb hypoxia inh	Mtb betalactam
Cc1ccc(-c2nn(CCC#N)cc2C=C(C#N)C#N)cc1	n	n	33.5	n	n
CCOC(=O)C1=C(C)N(CCCCCC(=O)O)C(=O)NC1c1cccc([N+](=O)[O-])c1 (configuration not stated)	n	n	n	x	n
CCOC(=O)C1CCCN(C(=O)c2cc(-c3ccccc3)nc3ccccc23)C1 (configuration not stated)	n	n	n	n	n
CCOc1ccc(NC(=O)CC(Cc2cc(C)cc(C)c2)C(=O)O)cc1 (configuration not stated)	n	53	n	n	n
CCCCc1cc(=O)oc2c3c(cc(OCC(=O)N4CCC[C@H]4C(=O)O)c12)OC(C)(C)CC3	+	n	n	x	n
COC(=O)C1=C(c2ccc(OC)c(OC)c2)CC2CCC1N2C(=O)N1CCC(C)CC1 (configuration not stated)	x	x	x	n	x
Cc1ccc(C2=NN(C(=O)c3cccs3)C(c3ccccc3O)C2)cc1 (configuration not stated)	n	n	n	n	n
COc1ccc(C2C(=C(O)c3ccc4c(c3)CC(C)O4)C(=O)C(=O)N2CCN2CCOCC2)cc1 (configuration not stated)	x	x	x	n	x
COC(=O)COc1ccc2cc(-c3ccccc3)c(=O)oc2c1	+	n	37.9	n	n
CCC(C)C(C(=O)NCCCCCCCCCCC(=O)N1CCN(C(=O)OC(C)(C)C)CC1)n1cc(CCCCCNC(=O)OC(C)(C)C)nn1 (configuration not stated)	x	x	x	n	x
COC(=O)NN=C(C)c1ccc(C)c([N+](=O)[O-])c1	x	x	x	n	x
CCOC(=O)c1c(NC(=O)C=CC(=O)O)sc(C)c1-c1ccccc1	x	x	x	n	x
CCC1(C)Cc2ccccc2-c2c1c(=O)n(-c1ccc(C)cc1)c1nnnn21 (configuration not stated)	n	n	n	n	n
NCCCCC1NC(=O)C(CCC(=O)O)NC(=O)c2cc([N+](=O)[O-])cc(I)c2OCCC(C(N)=O)NC1=O (configuration not stated)	x	x	x	n	x
O=C(CNC(=O)c1ccco1)N=Nc1c(O)n(CCc2ccccc2)c2ccccc12	n	n	n	n	n
O=C(COc1ccc2cc(-c3ccccc3)c(=O)oc2c1)NCC1CCC(C(=O)O)CC1 (configuration not stated)	+	n	49.0	x	n
Cc1ccc(-c2cc(C(=O)Nc3ccc(S(=O)(=O)Nc4onc(C)c4C)cc3)c3ccccc3n2)cc1	n	54	n	n	n
C#CCOCCOCCOCCNc1nc(N2CCN(C(=O)CCCCCCCCCCNC(=O)C(CCCCN)n3cc(C)nn3)CC2)nc(N2CCN(C(=O)CCCCCCCCCCNC(=O)C(C(C)O)n3cc(C)nn3)CC2)n1 (configuration not stated)	x	x	x	n	x
Cc1cc(C=C2NC(=O)NC2=O)c(C)n1-c1sc2c(c1C#N)CCCC2	x	x	x	n	x
COc1cc(/C=N/NC(=O)c2cccc(N3CCCC3=O)c2)ccc1O	n	n	39.6	x	n
CNC(=S)N(CCO)Cc1cc2cc3c(cc2[nH]c1=O)OCCO3	n	n	n	n	n
CCn1c(O)c(/C=N/NC(=O)c2ccccc2)c(=O)[nH]c1=S	n	n	32	n	n
CCCCn1ccnc1C	n	58	n	n	n
Cc1ccc(C2Nc3ccc4ccccc4c3C3=C2C(=O)CC(C)(C)C3)o1 (configuration not stated)	n	n	n	n	n
COCCCNc1nc2nonc2nc1N1C[C@H]2CC[C@H]1C2	n	n	n	n	n
SMILES	Mtb FBA inh	VHR inh abs	GDH-TPI counter	Mtb hypoxia inh	Mtb betalactam
CCCn1c(NC(=O)c2cccc(S(=O)(=O)N3CCCC3)c2)nc2ccccc21	n	n	35	n	n
CCOC(=O)C1CCN(c2ncnc3c2[nH]c2cccc(OC)c23)CC1	125	n	n	n	n
Cc1ccc(S(=O)(=O)c2cc3c(=O)n4ccccc4nc3n(CCCN3CCOCC3)c2=N)cc1C	128	n	n	n	n
O=S(=O)(C=Cc1ccccc1)N1CCN(Cc2ccccc2)CC1	x	x	x	n	x
O=C(O)CC1SC(=NN=Cc2ccc(Br)cc2)N(c2ccccc2)C1=O (configuration not stated)	x	x	x	n	x
Cc1cc(/C=C2\NC(=O)NC2=O)c(C)n1-c1cccnc1	n	n	45	n	n
CCN(CC)c1ccc(/C=C2\C(=O)NC(=S)N(c3ccc(OC)cc3OC)C2=O)o1	n	x	n	54	n
COC(=O)[C@]1(C)NC(c2ccc(-c3ccccc3)cc2)C2C(=O)N(C)C(=O)C21 (some centres not stated)	x	x	x	n	x
COc1cc(/C=N/Nc2nncn2N)ccc1OCc1c(C)no[n+]1[O-]	n	n	n	x	n
Cc1ccc(CN2CC(C(=O)Nc3ccc(C)c(S(=O)(=O)N4CCCCC4)c3)CC2=O)cc1 (configuration not stated)	n	x	n	n	x
Cc1cc2oc3cc(NCCC4CCCN4C)ccc3c(=O)c2cc1C (configuration not stated)	+	x	n	n	n
NS(=O)(=O)c1ccc(NN=Cc2ccc[nH]2)c([N+](=O)[O-])c1	x	x	x	n	x
CC(=O)C(C)Oc1ccc2c3c(c(=O)oc2c1)CCCCC3 (configuration not stated)	176	n	n	n	n
Cc1cc(=O)oc2c3c(cc(OCC(=O)N4CCC(C(=O)O)CC4)c12)OC(C)(C)CC3	+	n	n	x	n
CN(C)c1ccc(C2/C(=C(/O)c3ccccc3)C(=O)C(=O)N2CCCC(=O)O)cc1 (configuration not stated)	n	n	31	n	n
COC(=O)C1=C(c2ccc(F)cc2OCc2ccccc2)CC2CCC1N2C(=O)N1CCC(O)(c2ccc(Cl)cc2)CC1 (configuration not stated)	x	x	x	n	x
CCCCN(C)C=Nc1c(C#N)cnn1-c1ccc(C)cc1	x	x	x	n	x
